PubChem BioAssay (NCATS)
Inconclusive results are not listed. A call without a number means that no potency is given here. The source made the active and inactive calls. Calls come from the whole dose curve; as a rule, active = well fitted curve in the direction sought with a large enough effect; inconclusive = small, poorly fitted or top-dose-only effect, or another doubt; inactive = no such curve, though single readings can be large or run the other way.

Target: Metallo-beta-lactamase type 2 (Klebsiella pneumoniae) (UniProt C7C422)
Sequence (C7C422 whole entry, looked up): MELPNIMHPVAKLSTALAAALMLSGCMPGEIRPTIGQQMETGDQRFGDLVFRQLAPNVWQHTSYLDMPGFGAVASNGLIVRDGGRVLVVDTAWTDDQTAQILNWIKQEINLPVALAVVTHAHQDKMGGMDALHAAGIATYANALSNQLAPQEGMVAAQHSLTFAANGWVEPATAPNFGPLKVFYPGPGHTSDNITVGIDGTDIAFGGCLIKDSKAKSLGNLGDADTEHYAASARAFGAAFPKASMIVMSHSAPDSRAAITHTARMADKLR
Test: qHTS to identify inhibitors of the New Delhi Metallo-beta-lactamase (NDM): assay validation screen against the NCATS LOPAC Collection (AID 1794843);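 note: nitrocefin turnover by NDM-1 measured as 485 nm absorbance at plateau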
Details: NDM-1 enzyme, nitrocefin hydrolysis, absorbance 485 nm; series mostly up to 38.4 µM
Description: Assay Submitter (PI): James Inglese Ph.D., Patricia Dranchak Ph.D., Mahesh Aitha Ph.D.
Assay Development and Screening Technology Laboratory (ADST)
National Center for Advancing Translational Sciences (NCATS), Rockville, MD
National Institute of Health (NIH), Bethesda, Maryland
The metallo-beta-lactamases (MBL) are a main antibiotic resistance mechanism evolved by bacteria. There is an urgent clinical need for MBL inhibitors to mitigate this growing threat. To support a machine-based learning study, qHTS has been used to experimentally test inhibitors identified by prediction tools.
PROTOCOL TABLE (as described by Inglese et al., 2007)
SEQUENCE No. (e.g., 1, 2, 3, etc.); […] (e.g., enzyme, Incubation, Reagent, etc.); VALUE; DESCRIPTION
1; NDM-1; 4 uL of 3 nM enzyme in 50 mM HEPES (pH 7.0), 1 uM Zn2SO4, 0.01% Tween20; Use BioRaptr to dispense into Aurora black, clear bottom low base 1536-well plates
2; Compounds; 23 nL; Use Pin Tool (Wako) to transfer DMSO control and library compounds in DMSO
4; Reagent; 2 uL of 50 uM nitrocefin
6; Detector; Absorbance at 485 nm (bandwidth = 5 nm, 25 flashes/well) on Tecan Infinity
NOTES (numbers refer to sequence above)
1; Column 1 of each plate received assay buffer without enzyme and columns 2-48 received enzyme for a final assay concentration of 2 nM.
2; Control plate contained DMSO in columns 1, 2, 3, and 4.
3; Compound interaction with enzyme.
5; Substrate interaction with enzyme, plateau phase of kinetics.
6; Default reader settings were applied for absorbance read at 485 nm, bandwidth = 5 nm, 25 flashes/well.
Inglese J, Shamu CE, Guy RK. 2007. Reporting data from high-throughput screening of small-molecule libraries. Nat Chem Biol. doi:10.1038/nchembio0807-438
Yasgar A, Shinn P, Jadhav A, Auld D, Michael S, Zheng W, Austin CP, Inglese J, Simeonov A. 2008. Compound Management for Quantitative High-Throughput Screening. J Lab Autom 13:79 - 89. doi:10.1016/j.jala.2007.12.004

| Compound | Potency |
| --- | --- |
| CCCN(CCC)C1Cc2cc(OC)c(OC)cc2C1 | inactive |
| CCCCCCCCCCCCCC(=O)O[C@@H]1[C@@H](C)[C@@]2(O)[C@@H](C=C(CO)C[C@@]3(O)C(=O)C(C)=C[C@@H]23)C2C(C)(C)[C@@]21OC(C)=O (stereo not given in full) | inactive |
| C=CCN1C[C@@H](C)N([C@H](c2ccc(C(=O)N(CC)CC)cc2)c2cccc(OC)c2)C[C@@H]1C | inactive |
| CO[C@H]1CC=C2CCN3CCC4=C(CC(=O)OC4)[C@]23C1 | inactive |
| CC(N)c1cccc(Cl)c1Cl (stereo not given) | inactive |
| NC(=O)CI | inactive |
| CC(=O)NBr | inactive |
| CC(N)Cc1c[nH]c2ccc(OCc3cccs3)cc12 (stereo not given) | inactive |
| N#C/C(=C/c1ccc(O)c(O)c1)C(N)=S | inactive |
| NC(C(=O)O)c1cc(=O)[nH]o1 (stereo not given) | inactive |
| c1ccc2cc(CC3=NCCN3)ccc2c1 | inactive |
| CC(Cc1ccc(OCC(=O)O)cc1)NCC(O)c1cccc(Cl)c1 (stereo not given) | inactive |
| COC(=O)N1CCN(C(=O)Cc2ccc(Cl)c(Cl)c2)C(CN2CCCC2)C1 (stereo not given) | inactive |
| CCOC(=O)c1ncn2c1[C@@H]1CCCN1C(=O)c1cc(OC)ccc1-2 | inactive |
| Clc1ccc(N2CC3CCC(C2)N3)nn1 | inactive |
| O=C1/C(=C/c2ccccc2)C[C@@]2(O)[C@H]3Cc4ccc(O)c5c4[C@@]2(CCN3CC2CC2)[C@H]1O5 | inactive |
| CC(C)NP(=O)(NC(C)C)OP(=O)(NC(C)C)NC(C)C | inactive |
| O=C1CC[C@@]2(O)C3Cc4ccc(O)c5c4C2(CCN3CC2CC2)[C@H]1O5 (stereo not given in full) | inactive |
| COc1ccc2[nH]c3c(c2c1)CCNC3 | inactive |
| OC1CCCCC1N1CCC(c2ccccc2)CC1 (stereo not given) | inactive |

| Compound | Potency |
| --- | --- |
| CN1C2CCC1CC(OC(c1ccccc1)c1ccccc1N)C2 (stereo not given) | inactive |
| COc1ccc(OC)c(C(O)C(C)N)c1 (stereo not given) | inactive |
| C[C@@H]1O[C@@H](O[C@H]2C[C@@H](O)[C@]3(CO)[C@@H]4C(CC[C@]3(O)C2)[C@@]2(O)CC[C@H]([C@@H]3COC(=O)C3)[C@@]2(C)C[C@H]4O)[C@H](O)[C@H](O)[C@H]1O (stereo not given in full) | inactive |
| C[C@]12Cc3cn4c(nc3C=C1CCC1C2CC[C@@]2(C)[C@H]1CC[C@@]2(O)C#N)nc1ccccc14 (stereo not given in full) | inactive |
| Nc1cc2c(ncn2CCOCP(=O)(O)O)c(=O)[nH]1 | inactive |
| CC(=O)OCC1=C(C(=O)O)N2C(=O)[C@@H](NC(=O)CCC[C@@H](N)C(=O)O)[C@H]2SC1 | inactive |
| C[C@H](N)Cc1cccc(C(F)(F)F)c1 | inactive |
| CCCN1CC[C@@H]2c3cc(O)ccc3CC[C@@H]21 | inactive |
| c1ccc2c(c1)[I+]c1ccccc1-2 | inactive |
| CCNC(=O)[C@H]1O[C@@H](n2cnc3c(N)ncnc32)[C@H](O)[C@@H]1O | inactive |
| CC(N)[C@H](O)c1ccc(O)c(O)c1 (stereo not given in full) | inactive |
| CC(=O)c1c(O)c(C)c(O)c(Cc2c(O)c3c(c(C(=O)/C=C/c4ccccc4)c2O)OC(C)(C)C=C3)c1O | inactive |
| COc1ccc2[nH]cc(CCN)c2c1 | inactive |
| CN1CC[C@@]2(C)c3cc(O)ccc3N(C)C12 (stereo not given in full) | inactive |
| NC(CCCCCP(=O)(O)O)C(=O)O (stereo not given) | inactive |
| C[N+]1(C)CCc2cc3c(cc2[C@H]1[C@@H]1OC(=O)c2c1ccc1c2OCO1)OCO3 | inactive |
| Cc1c2ccncc2c(C)c2c1[nH]c1ccccc12 | inactive |
| CCCN1CCC[C@@H](c2cccc(O)c2)C1 | inactive |
| Cc1[nH]c2ccc(O)cc2c1CCN | inactive |
| C=CCN1CCC23c4c5ccc(O)c4O[C@H]2C(=O)CC[C@@]3(O)C1C5 (stereo not given in full) | inactive |
